From PubChem BioAssay
For part of these data: Measured potencies and affinities stand elsewhere. The source made the active and inactive calls.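 The calls were made as follows, unless noted: active = calcium signal cut by more than 3 SD below the full-agonist control yet still positive, in both repeats and the earlier primary screen; inactive = the rest.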

Legend:
[1] = system: TRPC4 beta (transient receptor potential cation channel C4), mouse; assay: TRPC4 cation channel opening, retest – cell-based, Fluo4 calcium, HEK293 TRPC4beta/mu-opioid, duplicates, 10 µM, confirmation (AID 2426;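 active = fluorescence ratio normalized to control raised more than 50% in primary screen plus both repeat runs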); settings: Fluo4 calcium fluorescence, at 10 µM; active compounds read high
[2] = system: transient receptor potential cation channel C4 beta (TRPC4), mouse; assay: TRPC4 cation channel opening, second retest – cell-based, second round, Fluo4, HEK293 TRPC4beta/mu-opioid, 1 µM, confirmation (AID 2461;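 active = primary screen active and over 50% activation in each of two duplicate runs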); settings: Fluo4 calcium fluorescence, at 1 µM; active compounds read high
[3] = system: TRPC4 (transient receptor potential cation channel C4 beta), mouse; assay: potentiation of DAMGO EC20 TRPC4 response – cell-based, second round, Fluo-4, HEK293 TRPC4beta/mu-opioid, 1 µM, confirmation (AID 2554;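 active = primary screen hit whose fluorescence ratio, in both repeats, exceeds the weak agonist control mean by 3 SD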); settings: DAMGO EC20, Fluo-4 calcium flux, at 1 µM; active compounds read high
[4] = system: TRPC4 beta (transient receptor potential cation channel C4), mouse; assay: potentiation of DAMGO EC20 TRPC4 response – cell-based, Fluo-4, HEK293 TRPC4beta/mu-opioid, confirmation (AID 2555;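 active = primary screen hit whose calcium fluorescence ratio, in both repeats, exceeds the weak agonist control mean by 3 SD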); settings: DAMGO EC20, Fluo-4 calcium flux, at 10 µM; active compounds read high
[5] = target: Short transient receptor potential channel 4 (Mus musculus) (UniProt Q9QUQ5); assay: blockers of DAMGO-evoked TRPC4 calcium flux – cell-based, Fluo4, HEK293 TRPC4beta/mu-opioid, confirmation (AID 2636); settings: at 10 µM; active compounds read high
[6] = target: Short transient receptor potential channel 4 (Mus musculus) (UniProt Q9QUQ5); assay: blockers of DAMGO-evoked TRPC4 calcium flux – cell-based, second round, Fluo4, HEK293 TRPC4beta/mu-opioid, 1 µM, confirmation (AID 2637;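 active = calcium signal ratio cut to more than 3 SD under the fully stimulated control mean yet still positive, in both repeats and the primary screen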); settings: at 1 µM; active compounds read high
[7] = target: Short transient receptor potential channel 4 (Mus musculus) (UniProt Q9QUQ5); assay: calcium entry via TRPC4 opening agents – cell-based, HEK293 TRPC4/mu-opioid, Fluo-4 calcium, dose response (AID 434937;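 active = primary screen activator hit with a dose response curve and TRPC4 channel activation at any tested dose; inactive = no activation, no dose response, or not a primary hit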)
[8] = target: Short transient receptor potential channel 4 (Mus musculus) (UniProt Q9QUQ5); assay: potentiation of DAMGO-evoked TRPC4 calcium signal – cell-based, HEK293 TRPC4/mu-opioid, Fluo-4 calcium, EC20 DAMGO, dose response (AID 434941;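 active = earlier screen potentiator hit that boosts the TRPC4 ion channel at some dose, with a dose response; inactive = no potentiation, no dose response, or not a prior hit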;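 also: calcium entry triggered by an EC20 dose of DAMGO at the co-expressed mu-opioid receptor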)
[9] = target: Short transient receptor potential channel 4 (Mus musculus) (UniProt Q9QUQ5); assay: block of DAMGO-driven TRPC4 calcium entry – cell-based, HEK293 TRPC4/mu-opioid, Fluo-4 calcium, dose response (AID 434942;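 active = primary screen inhibitor hit that blocks the TRPC4 channel at some tested dose, yielding a dose curve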)
[10] = target: Short transient receptor potential channel 6 (Mus musculus) (UniProt Q61143); assay: TRPC6 blockade by TRPC4 inhibitor hits – cell-based, HEK293, membrane potential dye, duplicate, selectivity assay for TRPC4 inhibitor project, confirmation (AID 434948;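 active = active in primary screen and both duplicates, each dropping signal beyond three positive-control SD with fluorescence still positive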); settings: HEK293 TRPC6, membrane potential dye fluorescence, at 10 µM, stimulated with maximal-effect acetylcholine; active compounds read high
[11] = target: Short transient receptor potential channel 6 (Mus musculus) (UniProt Q61143); assay: TRPC6 opening by TRPC4 activator hits – cell-based, HEK293, membrane potential dye, duplicate, selectivity assay for TRPC4 activator project, confirmation (AID 434950;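 active = membrane potential signal rise above negative control mean plus 3 SD in both duplicates, also active in the earlier TRPC4 screen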;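 as to activation: 0% = buffer only wells and 100% = acetylcholine maximal-effect wells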); settings: HEK293 TRPC6, membrane potential fluorescence, at 10 µM; activation: active compounds read high; outcome: activation
[12] = target: Short transient receptor potential channel 6 (Mus musculus) (UniProt Q61143); assay: positive modulators of mouse TRPC6 channel – HEK293 cells, membrane potential dye, duplicate, selectivity assay for TRPC4 potentiator project, confirmation (AID 434952;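 active = compound raising the membrane signal above positive-control mean plus 3 SD in both repeats, and a primary screen hit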); settings: HEK293 TRPC6, membrane potential dye fluorescence, at 10 µM, maximal acetylcholine added after compound; active compounds read high
[13] = target: Short transient receptor potential channel 4 (Mus musculus) (UniProt Q9QUQ5); assay: calcium flux activators in TRPC4/5HT1a cells, counter-screen for TRPC4 activator project, cell-based, second counter screen, HEK293 TRPC4/5HT1a, Fluo-4 (AID 434977;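 active = calcium signal rise above buffer-control mean plus 5 SD in both duplicates, and also a hit in the primary screen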); settings: Fluo-4 calcium flux, at 10 µM; active compounds read high
[14] = serotonin-gated TRPC4 signal block – cell-based, second counter screen, HEK293 TRPC4/5HT1a, Fluo-4, counter-screen for TRPC4 inhibitor project, confirmation (AID 434978;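 active = primary screen active whose calcium signal fell more than 3 SD beyond the full-serotonin control mean in both duplicate plates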;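 also: serotonin given first at submaximal then at maximal dose after compound preincubation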); settings: Fluo-4 calcium flux, at 10 µM, serotonin added to trigger calcium flux; active compounds read high
[15] = system: TRPC4 (mouse), co-expressed with 5HT1a in HEK293; assay: enhancement of serotonin-evoked TRPC4 response – cell-based, second counter screen, HEK293 TRPC4/5HT1a, Fluo-4, counter-screen for TRPC4 potentiator project, confirmation (AID 434979;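 active = signal rise over 3 SD above mean of control wells given weak agonist, in both repeats and first screen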); settings: Fluo-4 calcium flux, at 10 µM, serotonin added at its EC20 dose; active compounds read high
[16] = nonspecific calcium rise without TRPC4 – cell-based, HEK293 mu-opioid receptor line, counter-screen for TRPC4 activator project, confirmation (AID 449723;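 active = hit in primary screen, with calcium signal over 5 SD above buffer well mean in both duplicates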;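 also: counter screen cells carry the mu-opioid receptor alone and lack TRPC4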); settings: HEK293 mu-opioid cells, Fluo-4 calcium fluorescence, at 10 µM; active compounds read high
[17] = nonspecific potentiation of DAMGO calcium response – cell-based, HEK293 mu-opioid receptor line, counter-screen for TRPC4 allosteric potentiator project, confirmation (AID 449724;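 active = calcium signal rise more than 3 SD above the low-dose agonist control mean, in both duplicate plates and the primary screen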); settings: HEK293 mu-opioid receptor cells, Fluo-4 calcium flux, at 10 µM, compound added before EC20 DAMGO stimulus; active compounds read high

Short transient receptor potential channel 4 (Mus musculus), sequence (Q9QUQ5 whole entry, looked up): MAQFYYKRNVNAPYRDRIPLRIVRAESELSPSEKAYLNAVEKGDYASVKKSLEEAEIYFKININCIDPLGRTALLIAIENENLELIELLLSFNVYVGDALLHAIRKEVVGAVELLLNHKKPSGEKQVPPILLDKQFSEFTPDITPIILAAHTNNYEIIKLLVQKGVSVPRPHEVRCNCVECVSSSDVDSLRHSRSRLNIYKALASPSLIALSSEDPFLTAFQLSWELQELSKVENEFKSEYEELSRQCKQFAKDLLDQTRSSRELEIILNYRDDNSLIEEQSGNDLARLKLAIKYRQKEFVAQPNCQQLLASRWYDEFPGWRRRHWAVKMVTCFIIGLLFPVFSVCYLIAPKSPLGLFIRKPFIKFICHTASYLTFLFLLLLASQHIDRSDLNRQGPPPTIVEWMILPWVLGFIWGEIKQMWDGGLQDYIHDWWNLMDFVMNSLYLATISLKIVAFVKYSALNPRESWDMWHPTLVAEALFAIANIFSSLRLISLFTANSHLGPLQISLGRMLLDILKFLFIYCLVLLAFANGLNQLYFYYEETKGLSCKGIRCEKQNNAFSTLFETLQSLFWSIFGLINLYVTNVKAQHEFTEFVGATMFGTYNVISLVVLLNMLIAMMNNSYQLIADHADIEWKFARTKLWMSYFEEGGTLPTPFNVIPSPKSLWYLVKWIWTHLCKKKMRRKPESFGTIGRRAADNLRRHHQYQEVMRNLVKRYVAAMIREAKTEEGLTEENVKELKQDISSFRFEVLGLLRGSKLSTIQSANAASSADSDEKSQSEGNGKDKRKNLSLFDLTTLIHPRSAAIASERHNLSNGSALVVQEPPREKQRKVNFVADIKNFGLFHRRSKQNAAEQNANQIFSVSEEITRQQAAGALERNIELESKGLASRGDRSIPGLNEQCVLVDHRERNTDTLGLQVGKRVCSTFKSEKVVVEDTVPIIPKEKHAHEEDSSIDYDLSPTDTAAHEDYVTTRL
Short transient receptor potential channel 6 (Mus musculus), sequence (Q61143 whole entry, looked up): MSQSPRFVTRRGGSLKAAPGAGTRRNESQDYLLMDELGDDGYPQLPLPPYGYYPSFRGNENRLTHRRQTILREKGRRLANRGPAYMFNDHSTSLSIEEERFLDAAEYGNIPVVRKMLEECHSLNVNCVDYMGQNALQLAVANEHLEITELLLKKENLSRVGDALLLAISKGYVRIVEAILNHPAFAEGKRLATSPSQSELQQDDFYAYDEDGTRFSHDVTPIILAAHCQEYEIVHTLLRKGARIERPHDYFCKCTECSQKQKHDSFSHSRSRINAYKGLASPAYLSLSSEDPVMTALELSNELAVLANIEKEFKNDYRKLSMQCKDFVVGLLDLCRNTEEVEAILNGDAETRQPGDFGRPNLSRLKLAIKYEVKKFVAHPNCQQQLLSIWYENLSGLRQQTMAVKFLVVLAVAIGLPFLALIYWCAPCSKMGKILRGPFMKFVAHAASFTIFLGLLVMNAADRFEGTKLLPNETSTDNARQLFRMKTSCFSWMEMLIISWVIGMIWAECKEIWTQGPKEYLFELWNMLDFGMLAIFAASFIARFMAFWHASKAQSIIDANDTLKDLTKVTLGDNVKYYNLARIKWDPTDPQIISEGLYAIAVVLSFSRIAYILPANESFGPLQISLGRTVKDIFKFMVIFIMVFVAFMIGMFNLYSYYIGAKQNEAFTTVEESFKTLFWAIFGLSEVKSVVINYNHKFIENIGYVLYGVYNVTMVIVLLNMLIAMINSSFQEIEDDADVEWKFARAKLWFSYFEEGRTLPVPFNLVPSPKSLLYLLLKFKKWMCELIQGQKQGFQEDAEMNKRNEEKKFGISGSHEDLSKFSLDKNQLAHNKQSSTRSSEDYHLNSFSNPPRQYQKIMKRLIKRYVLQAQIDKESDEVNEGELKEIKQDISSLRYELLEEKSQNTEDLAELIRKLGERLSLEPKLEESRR

Cc1ccc(C)c2[nH]c(=O)c(C(c3nnnn3C3CCCC3)N3CCOCC3)cc12 (stereo not given)
inactive: outcome [1] | outcome [2] | outcome [3] | outcome [4] | outcome [5] | outcome [6] | outcome [7] | outcome [8] | outcome [9] | outcome [10] | outcome [11] | outcome [12] | outcome [13] | outcome [14] | outcome [15] | outcome [16] | outcome [17]

Cc1cc(S(=O)(=O)NC2CCN(Cc3ccccc3)CC2)c(C)cc1Cl
inactive: outcome [1] | outcome [2] | outcome [3] | outcome [4] | outcome [5] | outcome [6] | outcome [7] | outcome [8] | outcome [9] | outcome [10] | outcome [11] | outcome [12] | outcome [13] | outcome [14] | outcome [16] | outcome [17]
active: potentiation [15] 23.1%

COCCSc1ccccc1C(=O)N1CCC(Cc2ccccc2)CC1
inactive: outcome [1] | outcome [2] | outcome [3] | outcome [4] | outcome [5] | outcome [6] | outcome [7] | outcome [8] | outcome [9] | outcome [10] | outcome [11] | outcome [12] | outcome [13] | outcome [14] | outcome [15] | outcome [16] | outcome [17]

O=c1c2ccccc2nc(SCc2nc3ccccc3s2)n1CCCO
inactive: outcome [1] | outcome [2] | outcome [3] | outcome [4] | outcome [5] | outcome [6] | outcome [7] | outcome [8] | outcome [9] | outcome [10] | outcome [11] | outcome [12] | outcome [13] | outcome [14] | outcome [15] | outcome [16] | outcome [17]

OC(CNCCc1ccc(C(F)(F)F)cc1)COc1ccc2ccccc2c1 (stereo not given)
inactive: outcome [1] | outcome [2] | outcome [3] | outcome [4] | outcome [5] | outcome [6] | outcome [7] | outcome [8] | outcome [9] | outcome [10] | outcome [11] | outcome [12] | outcome [13] | outcome [14] | outcome [15] | outcome [16] | outcome [17]

NC(=O)NCCN1CCN(c2ncc(C(F)(F)F)cc2Cl)CC1
inactive: outcome [1] | outcome [2] | outcome [5] | outcome [6] | outcome [7] | outcome [8] | outcome [9] | outcome [10] | outcome [11] | outcome [12] | outcome [13] | outcome [14] | outcome [16] | outcome [17]
active: potentiation [3] 8% | potentiation [4] 11% | potentiation [15] 22%

O=C(NC1CC1)c1ccc2c(c1)N(Cc1ccc(Cl)cc1)CCS2
inactive: outcome [1] | outcome [2] | outcome [3] | outcome [4] | outcome [5] | outcome [6] | outcome [7] | outcome [8] | outcome [9] | outcome [10] | outcome [11] | outcome [12] | outcome [13] | outcome [14] | outcome [15] | outcome [16] | outcome [17]

Cc1cc(Nc2ccccc2O)c2ccccc2n1
inactive: outcome [1] | outcome [2] | outcome [3] | outcome [4] | outcome [5] | outcome [6] | outcome [7] | outcome [8] | outcome [9] | outcome [10] | outcome [11] | outcome [12] | outcome [13] | outcome [14] | outcome [15] | outcome [16] | outcome [17]

COc1ccc(CCn2c(N)c(C#N)c3nc4ccccc4nc32)cc1OC
inactive: outcome [1] | outcome [2] | outcome [3] | outcome [4] | outcome [5] | outcome [6] | outcome [7] | outcome [8] | outcome [9] | outcome [10] | outcome [11] | outcome [12] | outcome [13] | outcome [14] | outcome [15] | outcome [16] | outcome [17]

CCOC(=O)c1c(C)oc2ccc(O)c(CN3CCCCC3)c12
inactive: outcome [1] | outcome [2] | outcome [3] | outcome [4] | outcome [5] | outcome [6] | outcome [7] | outcome [8] | outcome [9] | outcome [10] | outcome [11] | outcome [12] | outcome [13] | outcome [14] | outcome [15] | outcome [16] | outcome [17]

N#Cc1ccc(-c2ccccc2)nc1SCCN1CCOCC1
active: potentiation [15] 17.3%
inactive: outcome [1] | outcome [2] | outcome [3] | outcome [4] | outcome [5] | outcome [6] | outcome [7] | outcome [8] | outcome [9] | outcome [10] | outcome [11] | outcome [12] | outcome [13] | outcome [14] | outcome [16] | outcome [17]

CCCN(C(=O)COC(=O)C12CCC(=O)N1c1ccccc1S2)c1c(N)n(Cc2ccccc2)c(=O)[nH]c1=O (stereo not given)
inactive: outcome [1] | outcome [2] | outcome [3] | outcome [4] | outcome [6] | outcome [7] | outcome [8] | outcome [9] | outcome [10] | outcome [12] | outcome [13] | outcome [14] | outcome [15] | outcome [16] | outcome [17]
active: inhibition [5] 52% | activation [11] 28%

Cc1ccc(/C=C/C(=O)NC2CCCCCCC2)o1
inactive: outcome [1] | outcome [2] | outcome [3] | outcome [5] | outcome [6] | outcome [7] | outcome [8] | outcome [9] | outcome [10] | outcome [11] | outcome [12] | outcome [13] | outcome [14] | outcome [16] | outcome [17]
active: potentiation [4] 16% | potentiation [15] 19.1%

c1ccc(CN2CCN(c3nc4ccccc4s3)CC2)cc1
inactive: outcome [1] | outcome [2] | outcome [3] | outcome [5] | outcome [6] | outcome [7] | outcome [8] | outcome [9] | outcome [10] | outcome [11] | outcome [12] | outcome [13] | outcome [14] | outcome [16] | outcome [17]
active: potentiation [4] 9% | potentiation [15] 14.8%

CN(CC(=O)Nc1ccc(F)cc1)C(=O)COC(=O)c1ccccc1
inactive: outcome [1] | outcome [2] | outcome [5] | outcome [6] | outcome [7] | outcome [8] | outcome [9] | outcome [10] | outcome [11] | outcome [12] | outcome [13] | outcome [14] | outcome [16] | outcome [17]
active: potentiation [3] 27% | potentiation [4] 25% | potentiation [15] 23.8%
